FadD28 FP inh: inhibitors of Mycobacterium tuberculosis FadD28 bisubstrate binding; inhibition, % at 12.5 µM; FadD28 bisubstrate probe binding, fluorescence polarization; 360,000 tested, 0.22% active; in the data active means inhibition above about 8.5%, passing the limit was not always enough
SARS 3CLpro inh: SARS-CoV 3CLpro protease inhibition; P0C6X7; recombinant SARS-CoV 3CLpro, quenched FRET peptide cleavage; inhibition, % at 6 µM; 290,000 tested, 0.14% active; in the data active means inhibition above about 12%
BioA inh: BioA (M. tuberculosis) enzyme inhibition; inhibition, % at 9.99 µM; purified M. tuberculosis BioA enzyme, plate reader; 360,000 tested, 0.096% active; in the data active means inhibition above about 40%
GDH-TPI counter: GDH-TPI coupled enzyme inhibition counter-screen | GDH-TPI coupled enzyme counterscreen, NADH absorbance | inhibition, % at 4.8 µM | 360,000 tested, 1.2% active; in the data active means inhibition above about 30%
Mtb FBA inh: inhibits M. tuberculosis FBA enzyme. inhibition, % at 1 µM. 360,000 tested, 2.3% active. purified M. tuberculosis FBA, fluorescence read-out; in the data active means inhibition above about 27%
Target sequence (P9WQA3 whole entry, looked up): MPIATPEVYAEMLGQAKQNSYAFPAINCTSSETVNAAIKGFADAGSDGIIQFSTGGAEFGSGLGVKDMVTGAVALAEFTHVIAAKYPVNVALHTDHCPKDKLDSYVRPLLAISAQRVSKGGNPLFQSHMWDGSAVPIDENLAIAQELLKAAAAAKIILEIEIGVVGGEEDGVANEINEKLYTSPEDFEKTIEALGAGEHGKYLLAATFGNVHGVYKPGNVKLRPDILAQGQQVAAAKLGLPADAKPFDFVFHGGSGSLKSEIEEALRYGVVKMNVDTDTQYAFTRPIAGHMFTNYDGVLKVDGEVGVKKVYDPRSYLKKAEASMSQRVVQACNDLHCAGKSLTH
Each line names hits and unclear results; the compound was inactive in the other large screens. Shown are actives, neighbours in structure and some others; about 3.1% of the full set was active somewhere.

Cc1cccc(-n2c(=O)c(C#N)cc3c(=O)n4ccccc4nc32)c1	Mtb FBA inh active
N#C/C(=C/c1ccc(-c2ccc(S(N)(=O)=O)cc2)o1)C(=O)Nc1ccccc1	none
C[C@H](CO)N1C[C@H](C)[C@@H](CN(C)Cc2ccc(F)cc2)Oc2ncc(C#Cc3cccnc3)cc2C1=O	none (no result: FadD28 FP inh, SARS 3CLpro inh, GDH-TPI counter, Mtb FBA inh)
O=C(C[C@@H]1CC[C@H]2[C@@H](COC[C@@H](O)CN2Cc2nccs2)O1)NCc1ccccc1	none (no result: FadD28 FP inh, SARS 3CLpro inh, GDH-TPI counter, Mtb FBA inh)
COc1cc(-c2ccc(Nc3ccccc3C(=O)O)c(OC)c2)ccc1Nc1ccccc1C(=O)O	FadD28 FP inh 78
CS(=O)(=O)Nc1ccc2c(c1)[C@H]1C[C@H](CC(=O)N3CCOCC3)O[C@@H](CO)[C@H]1O2	none (no result: FadD28 FP inh, SARS 3CLpro inh, GDH-TPI counter, Mtb FBA inh)
COc1cccc(C(=O)COc2ccc3c(C)c(Cc4ccccc4)c(=O)oc3c2)c1	none (no result: BioA inh)
COc1cc(C(=O)NNC(=S)NC(=O)/C=C/c2ccccc2)cc(OC)c1OC	GDH-TPI counter 43
O=C(CNS(=O)(=O)c1cccs1)N1CCN(c2ccccn2)CC1	Mtb FBA inh 87
CCOc1ccc(-n2nc3ccc(NC(=O)CC)cc3n2)cc1	Mtb FBA inh active
COc1cc(/C=N/Nc2ccc(C(=O)O)cc2)ccc1O	GDH-TPI counter 33 (no result: BioA inh)
CO[C@H]1CN(C)C(=O)c2cc(NC(C)=O)ccc2OC[C@@H](C)N(C(=O)CN2CCOCC2)C[C@@H]1C	none (no result: FadD28 FP inh, SARS 3CLpro inh, GDH-TPI counter, Mtb FBA inh)
O=c1oc2cc(O[C@@H]3OC[C@@H](O)[C@H](O)[C@H]3O)ccc2c2ccccc12	Mtb FBA inh 71
CC(C)(C)NC(=O)CSc1nc(N)cc(=O)[nH]1	none
COc1ccc(-c2cc3c(c4c2ccn4C)C2CCC3C2)cc1F (configuration not stated)	none (no result: SARS 3CLpro inh, GDH-TPI counter)
O=C(N/N=C\c1ccc(Sc2ccccn2)o1)c1cccc(Br)c1	GDH-TPI counter 32
C[C@@H]1CN([C@@H](C)CO)C(=O)c2cccc(NC(=O)c3ccncc3)c2O[C@@H]1CN(C)S(=O)(=O)c1ccc(F)cc1	none (no result: FadD28 FP inh, SARS 3CLpro inh, GDH-TPI counter, Mtb FBA inh)
O=C(CCCN1C(=O)c2cccnc2C1=O)Nc1ccc(F)cc1Cl	Mtb FBA inh active (no result: FadD28 FP inh)
CCCNC(=O)Nc1ccc2c(c1)C(=O)N(C)[C@H]1CC[C@H](CC(=O)NCC3CCCCC3)O[C@H]1CO2	none (no result: FadD28 FP inh, SARS 3CLpro inh, GDH-TPI counter, Mtb FBA inh)
COCC(=O)Nc1ccc2c(c1)OC[C@@H](C)N(Cc1ccncc1)C[C@@H](C)[C@@H](OC)CN(C)C2=O	none (no result: FadD28 FP inh, SARS 3CLpro inh, GDH-TPI counter, Mtb FBA inh)
NS(=O)(=O)c1ccc(CNC(=O)Cc2ccccc2F)cc1	none (no result: BioA inh)
COc1ccc(C#Cc2c(-c3ccc(OC)cc3)oc3ccc(-c4ccc(OC)cc4)cc23)cc1	none (no result: SARS 3CLpro inh)
CCOC(=O)N1CCC(NC(=S)Nc2ccc3nc(N4CCN(CC)CC4)cc(C)c3c2)CC1	GDH-TPI counter 35 (no result: BioA inh)
CN(C)c1ccc(C=Nc2ccccc2)cc1	GDH-TPI counter 45.8
C[n+]1ccc(-c2ccccc2)c2ccccc21	Mtb FBA inh 143 (no result: SARS 3CLpro inh)
CCCOc1ccc(C2C(=O)N(C3CCCCC3)CC(=O)N2CCC)cc1OC (configuration not stated)	Mtb FBA inh 31 (no result: BioA inh)
CCc1cc(=O)oc2cc(C)cc(OCC(=O)NCCCN3CCOCC3)c12	Mtb FBA inh 116
C[C@@H]1CN([C@@H](C)CO)S(=O)(=O)c2ccc(-c3cccc(C#N)c3)cc2O[C@@H]1CN(C)C(=O)C1CC1	none (no result: FadD28 FP inh, SARS 3CLpro inh, GDH-TPI counter, Mtb FBA inh)
C[C@H](CO)N1C[C@H](C)[C@@H](CN(C)Cc2ccc(Cl)c(Cl)c2)Oc2ccc(N(C)C)cc2CC1=O	none (no result: FadD28 FP inh, SARS 3CLpro inh, GDH-TPI counter, Mtb FBA inh)
Cc1cc(OCC(=O)N2CCc3ccccc3C2)c2c(-c3ccccc3)cc(=O)oc2c1	none
O=c1oc2ccc3ccccc3c2c2c1SC(C(F)(F)F)C2 (configuration not stated)	none
CCOC(=O)C(C#N)=CN1CCNc2ccccc21	GDH-TPI counter 31 (no result: SARS 3CLpro inh)
C[C@H]1CN([C@@H](C)CO)C(=O)c2cc(C#CC(C)(C)O)cnc2O[C@@H]1CN(C)C(=O)c1ccccc1F	none (no result: FadD28 FP inh, SARS 3CLpro inh, GDH-TPI counter, Mtb FBA inh)
CNC(=O)C1CCN(S(=O)(=O)c2c(C)noc2/C=C/c2cccc(OC)c2)CC1	GDH-TPI counter 32
CNC(=O)/C(C#N)=C\c1cc(C)n(-c2ccc(N3CCOCC3)cc2)c1C	GDH-TPI counter 31 (no result: BioA inh)
CCN1CCN(c2ccc(S(=O)(=O)N3CCOCC3)cc2NC(=O)/C=C/c2ccc(OC)c(OC)c2)CC1	GDH-TPI counter 34 (no result: SARS 3CLpro inh)
Nc1cccc(-c2nc3ccc(N)cc3s2)c1	Mtb FBA inh 164
Cc1noc(C)c1NC(=O)N(C)C[C@@H]1Oc2c(NS(=O)(=O)c3cccs3)cccc2C(=O)N([C@@H](C)CO)C[C@H]1C	none (no result: FadD28 FP inh, SARS 3CLpro inh, GDH-TPI counter, Mtb FBA inh)
Cc1noc(/C=C/N(C)C)c1S(=O)(=O)N1CCN(c2ccc(F)cc2)CC1	GDH-TPI counter 34
COc1cc(/C=N/NC(=O)c2ccc(Cn3cc([N+](=O)[O-])cn3)o2)cc(Br)c1O	none

Screening results as filed in PubChem.
